# Measured values published in PubChem BioAssay.
# Assay: Primary imaging screen for DUSP6 inhibitors that restore phospho-Erk in transfected HeLa cells, chemical complementation (AID 609)
# Settings: HeLa MKP-3 transfected, phospho-Erk imaging KS statistic; measured here: cell density z-score; at 10 µM; cells stimulated with TPA for 15 min
row,SMILES,z-score
1,Cc1nnc2n(-c3ccccc3)c(=O)c3c4c(sc3n12)CCCC4,-1.12
2,Cc1c(NC(=O)c2ccc(=O)oc2)c(=O)n(-c2ccccc2)n1C,-1.01
3,Cc1nc2sc(C#N)c(N)c2c2c1CCCC2,-2.36
4,Fc1ccc(-c2cnc[nH]2)cc1,-1.11
5,CC(CCc1ccccc1)NCC(O)c1ccc(O)c(C(N)=O)c1 (centres undefined),0.375
6,CCOC(=O)c1ccc2nc(NC(NC(C)=O)(C(=O)OC)C(F)(F)F)sc2c1 (centres undefined),1.37
7,COc1cccc(N2C(=O)C(O)=C(C(C)=O)C2c2ccc(OC)c(OC)c2)c1 (centres undefined),-1.18
8,CCCCOc1ccccc1C(=O)NCCCC(=O)O,-0.714
9,COc1ccc(CCn2c(=N)c(C#N)cc3c(=O)n4ccccc4nc32)cc1,1.77
10,O=C(NC1CCS(=O)(=O)C1)c1c(NC(=O)C2COc3ccccc3O2)sc2c1CCCC2 (centres undefined),0.65
11,Cc1nn(-c2ccccc2)c2c1C(=O)NC(=O)C(C)(C)C2,0.866
12,O=C(Nc1ccccn1)NC(C(F)(F)F)C(F)(F)F,0.555
13,CCC(NC(=O)Nc1cc(OC)c(OC)c(OC)c1)(C(F)(F)F)C(F)(F)F,-0.0203
14,COC(=O)C(NC(C)=O)(Nc1ccccn1)C(F)(F)F (centres undefined),2.44
15,CC1(C)CNC(=O)c2sc(N3CCOCC3)nc2C1,-0.682
16,CCN1CCc2c(C#N)c(N3CCCCC3)nc(NCc3ccccc3)c2C1,1.27
17,CCOC(=O)CNC(=O)Nc1ccccc1C(=O)OC,0.104
18,CCn1nc(NC(=O)c2cccnc2)c2cc3ccccc3nc21,0.0666
19,Cn1c(=O)n(Cc2ccccc2)c(=O)c2c1nc(NCC1CCCO1)n2Cc1ccccc1 (centres undefined),-3.11
